Our source for the growth values is PubChem BioAssay (NCI).

This is part of a sample that, as a whole, favours compounds with a hit. Of some 83,000 tested, about 20% had one in any assay.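 48-hour exposure, single concentration, 96-well plates; percent growth endpoint where 0 means no net growth. Active: below 10.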 A number with no mark means an inactive call. Active and inactive are the calls of the source.

Test systems include HCT-15 colon; HT29 colon; SNB-75 CNS; SNB-19 CNS; U251 CNS; PC-3 prostate; SK-MEL-5 melanoma; UACC-62 melanoma; LOX IMVI melanoma; SK-MEL-28 melanoma.
Test in all cases: NCI-60 one-dose screen, 48 h (100 = growth as untreated, 0 = no growth, -100 = all killed)
Holding throughout (conditions): 10 µM unless noted

In the case of `Cc1cc(/C=C\c2ccc3ccccc3[n+]2C)c(O)c2ncccc12`, the growth in the assay on HCT-15 colon was 27.9%; in the assay on HT29 colon, 25.7%; with SNB-75 CNS, 37.8%; with SNB-19 CNS, 11.9%; in the assay with U251 CNS it was 9.3% (active); in the assay with PC-3 prostate, 34.1%. The growth in the assay with SK-MEL-5 melanoma is 6.19% (active); with UACC-62 melanoma, -26.5% (active); with LOX IMVI melanoma, -27.2% (active); in the assay on SK-MEL-28 melanoma, 25.7%.
In the case of `CC1OC(O[C@H]2/C=C/C=C/C=C/C=C/C=C/C=C/C=C/[C@H](C)[C@@H](O)[C@@H](C)[C@H](C)OC(=O)CC(O)CC(O)CCC(O)C(O)CC(O)C[C@]3(O)C[C@H](O)C(C(=O)O)C(C2)O3)C(O)[C@H](N)C1O` (stereo not given in full), the growth with HCT-15 colon was 76.7%; with HT29 colon it was 36.8%; in the assay with SNB-75 CNS it was 57.8%; in the assay on SNB-19 CNS, 40.2%; with U251 CNS, -57.1% (active); in the assay with PC-3 prostate it was -54.6% (active). Moreover, the growth in the assay with SK-MEL-5 melanoma was 35.9%; in the assay on UACC-62 melanoma, -13% (active); in the assay on LOX IMVI melanoma, -12% (active); in the assay on SK-MEL-28 melanoma, -65.8% (active).
As to `COc1ccc2c(c1)O/C(=C\c1cccc(OCC(=O)Nc3nc(C)c(C)s3)c1)C2=O`, the growth with HCT-15 colon is 94.1%; with HT29 colon it was -29.9% (active); with SNB-75 CNS it was -63.1% (active); with SNB-19 CNS, 88.5%; in the assay with U251 CNS, -64.5% (active); in the assay with PC-3 prostate, -38.7% (active). Further, the growth is 111% in the assay on SK-MEL-5 melanoma, 81.7% in the assay on UACC-62 melanoma, -68% (active) in the assay on LOX IMVI melanoma and 84.8% in the assay with SK-MEL-28 melanoma.
In the case of `COc1cccc(-c2nn(-c3ccccc3)cc2-c2ccnc(NCCNC(=O)Nc3cccc(C(F)(F)F)c3)c2)c1`, the growth was 6.17% (active) in the assay with HCT-15 colon; -43.6% (active) in the assay on HT29 colon; 46.3% in the assay on SNB-75 CNS; 36% with SNB-19 CNS; 19.9% in the assay on U251 CNS; 17.1% with PC-3 prostate. The growth with SK-MEL-5 melanoma is 39.2%; with UACC-62 melanoma, -7.83% (active); in the assay on LOX IMVI melanoma, -77.3% (active); with SK-MEL-28 melanoma, 32.5%.
For the compound `CC(=O)n1c(-c2ccc(Cl)cc2)nc2c(c1=O)C(c1ccc(Cl)cc1)c1sc3c(Cl)cccc3c1O2` (stereo not given), the growth in the assay on HCT-15 colon was -37.4% (active); in the assay with HT29 colon, -52.4% (active); in the assay on SNB-75 CNS, -22% (active); in the assay with SNB-19 CNS, 14.2%; with U251 CNS it was -37.7% (active); with PC-3 prostate, 4.54% (active). For the same compound, the growth in the assay with SK-MEL-5 melanoma was -17.7% (active); in the assay with UACC-62 melanoma it was 3.42% (active); in the assay with LOX IMVI melanoma, -33.8% (active); in the assay on SK-MEL-28 melanoma it was 18%.
Take `NC[C@H](O)c1ccc(O)c(O)c1`: the growth was 104% in the assay with HCT-15 colon; 102% with HT29 colon; 120% with SNB-75 CNS; 112% with SNB-19 CNS; 106% with U251 CNS; 99.7% in the assay on PC-3 prostate. Further, the growth was 104% in the assay with SK-MEL-5 melanoma, 102% in the assay with UACC-62 melanoma, 94.2% in the assay on LOX IMVI melanoma and 116% with SK-MEL-28 melanoma.
For `COc1cc2c(cc1-c1c(C)noc1C)ncc1nc(C3CCC(F)(F)CC3)n(C3CCC(OC(F)F)CC3)c12` (stereo not given), the growth with HCT-15 colon is 36.1%; in the assay with HT29 colon, 31.6%; in the assay with SNB-75 CNS, 15.1%; in the assay with SNB-19 CNS it was 67.2%; in the assay with U251 CNS it was 77.7%; with PC-3 prostate, 41.8%. The growth with SK-MEL-5 melanoma was 43.7%; with UACC-62 melanoma, 32%; in the assay on LOX IMVI melanoma it was 35.2%; in the assay on SK-MEL-28 melanoma it was 66.6%.
Regarding `Cc1ccc(S(=O)(=O)N/N=C\c2cc(Cl)ccc2O)cc1`, the growth in the assay on HCT-15 colon was 81.8%; with HT29 colon it was 103%; with SNB-75 CNS, 88.5%; in the assay with SNB-19 CNS it was 86.2%; with U251 CNS, 90.4%; with PC-3 prostate, 93.6%. Further, the growth is 99.6% in the assay on SK-MEL-5 melanoma, 106% with UACC-62 melanoma, 88.3% with LOX IMVI melanoma and 98.3% in the assay on SK-MEL-28 melanoma.
In the case of `CCCCCS(=O)(=O)Nc1ccc(C(=O)O)cc1`, the growth was 109% with HCT-15 colon; 97.2% in the assay on HT29 colon; 92.3% in the assay with SNB-75 CNS; 106% in the assay on SNB-19 CNS; 92.8% with U251 CNS; 102% in the assay with PC-3 prostate. Besides, the growth was 100% with SK-MEL-5 melanoma, 98.8% with UACC-62 melanoma, 99.9% in the assay with LOX IMVI melanoma and 111% in the assay with SK-MEL-28 melanoma.
For the compound `Cc1cc[c-]cc1.Fc1c[c-]c(-c2ccccn2)c(F)c1.[Pt+2].c1ccc(P(C[PH+](c2ccccc2)c2ccccc2)c2ccccc2)cc1`, the growth in the assay on HCT-15 colon was 47%; with HT29 colon, 16.9%; in the assay with SNB-75 CNS it was 4.48% (active); in the assay on SNB-19 CNS, 17.5%; in the assay on U251 CNS it was 12.9%; in the assay on PC-3 prostate, 11.2%. Moreover, the growth with SK-MEL-5 melanoma was -94.9% (active); with UACC-62 melanoma, 9.82% (active); in the assay with LOX IMVI melanoma it was 18.5%; in the assay on SK-MEL-28 melanoma, 36.4%.
On to `COc1cc2c(cc1-c1c(C)noc1C)ncc1nc(C3CCCCC3)n(C3CCC(OC(F)F)CC3)c12` (stereo not given), for which the growth is 25.3% in the assay on HCT-15 colon; 19.9% with HT29 colon; 23.3% in the assay on SNB-75 CNS; 55.8% with SNB-19 CNS; 25.1% with U251 CNS; 16.8% with PC-3 prostate. For the same compound, the growth in the assay on SK-MEL-5 melanoma was 9.79% (active); in the assay with UACC-62 melanoma, 22.3%; in the assay on LOX IMVI melanoma it was 17.8%; in the assay on SK-MEL-28 melanoma, 46.6%.
On to `O=[N+]([O-])c1ccc(Sc2cccc[n+]2[O-])c2nonc12`, for which the growth is 73.1% in the assay with HCT-15 colon; 78.2% in the assay on HT29 colon; 80.7% with SNB-75 CNS; 88.3% in the assay with SNB-19 CNS; 2.22% (active) with U251 CNS; 41.8% with PC-3 prostate. Also, the growth in the assay with SK-MEL-5 melanoma was 72.3%; in the assay with UACC-62 melanoma it was 50.6%; in the assay with LOX IMVI melanoma it was 2.14% (active); in the assay with SK-MEL-28 melanoma, 23.8%.
Take `C=C(C)[C@@H]1CC[C@]2(C(=O)NC3CCCCC3)CC[C@]3(C)[C@H](CC[C@@H]4[C@@]5(C)CCCNC(C)(C)[C@@H]5CC[C@]43C)[C@@H]12`: the growth was -26.8% (active) in the assay on HCT-15 colon; 2.51% (active) in the assay with HT29 colon; 93.9% in the assay with SNB-75 CNS; 84.3% in the assay on SNB-19 CNS; 14.9% in the assay on U251 CNS; 49.7% in the assay on PC-3 prostate. Further, the growth with SK-MEL-5 melanoma is 6.77% (active); in the assay with UACC-62 melanoma, 11.7%; in the assay with LOX IMVI melanoma, -91.8% (active); in the assay on SK-MEL-28 melanoma it was 56.6%.
